Measured values taken from PubChem BioAssay (NCATS).
Records with an inconclusive call do not appear. A call without a number means that no potency is given here. The source made the active and inactive calls. Calls follow the shape of the dose curve; as a rule, active = well fitted curve in the direction sought with a large enough effect; inconclusive = small, poorly fitted or top-dose-only effect, or another doubt; inactive = no such curve, though single readings can be large; an effect the other way counts as inactive or inconclusive. Numbered stars: 1 amine (or outer) side, 2 acyl side, 3 side chain; on linkers, the order of the positions; unused ones are H or OH. Square brackets hold non-standard residues; d marks the D form. Peptide text beside a SMILES is read from it. ξ: configuration not given here. X4 = O=C(C1CC2(c3ccc(O)cc3)c3ccccc3NC2N1[*:1])[*:2]; ξW = NC(Cc1c[nH]c2ccccc12)C(=O)O; ξY = NC(Cc1ccc(O)cc1)C(=O)O

Tests used:
[1] = tested on: Zika virus NS2B-NS3 protease (linked construct); experiment: Primary screen NINDS Rhodamine qHTS for Zika virus inhibitors (AID 1347160); also: nearly all actives have a fitted effect of over 55% in size; also: potency is read from the fitted curve at half-maximal effect
Procedure, shortened: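 Rhodamine110-peptide cleavage (1.5 µM substrate) by 25 nM linked NS2B-NS3 enzyme at pH 8.0 (Tris, Tween 20), after 15 min RT preincubation with compounds; 15-min fluorescence change normalized to controls and Hill-fitted.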

[2] = OV-KATE Cancer Cell Toxicity qHTS against the NCATS CANVASS Library (AID 1347345)
Procedure, shortened: (§1)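 1000 cells/well; 4 h settle; 11-pnt titration; 72 h, 37 degrees C, 5% CO2; CellTiter-Glo, 15min RT; luminescence read.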

[3] = HPAF-II Cancer Cell Toxicity qHTS against the NCATS CANVASS Library (AID 1347346); also: series mostly up to about 38 µM; nearly all actives have a fitted effect of over 55% in size
Procedure, shortened: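 First, HPAF-II cells are plated (1000 cells/well) and held 4 h at 37 degrees C. Next, compounds are pin-transferred as an 11-point series. After 72 h, CellTiter-Glo is added and luminescence measured.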

[4] = UWB1.289 Cancer Cell Toxicity qHTS against the NCATS CANVASS Library (AID 1347347); also: nearly all actives have a fitted effect of over 60% in size
Procedure, shortened: as §1

[5] = Panc-1005 Cancer Cell Toxicity qHTS against the NCATS CANVASS Library (AID 1347349); also: series mostly up to about 38 µM; nearly all actives have a fitted effect of over 60% in size
Procedure, shortened: as §1

[6] = U-118MG Cancer Cell Toxicity qHTS against the NCATS CANVASS Library (AID 1347351)
Procedure, shortened: as §1

[7] = COV-362 Cancer Cell Toxicity qHTS against the NCATS CANVASS Library (AID 1347352); also: series mostly up to about 38 µM
Procedure, shortened: (§2)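 First, 1000 cells go into each well and rest for 4 hours. Next, an 11-point dilution range is pinned in. Plates then incubate 72 hours before CellTiter-Glo addition and luminescence reading.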

[8] = A2780 Cisplatin Sensitive Ovarian Cancer Cell Toxicity qHTS against the NCATS CANVASS Library (AID 1347353); also: nearly all actives have a fitted effect of over 60% in size; also: potency is read from the fitted curve at half-maximal effect
Procedure, shortened: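 Cells are plated at 750 per well and rest for 4 hours. Compounds are added across eleven concentrations, and incubated 72 hours before ATP is quantified by luminescence.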

[9] = UWB1.289-WTBRCA1 Cancer Cell Toxicity qHTS against the NCATS CANVASS Library (AID 1347354)
Procedure, shortened: as §2

[10] = HEK293 18hr Apoptosis Induction qHTS against the NCATS CANVASS Library (AID 1347357)
Procedure, shortened: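 Cells seeded at 500/well in DMEM + 10% FBS. Compounds pinned, 11 concentrations. 18 h, 37 degrees C/5% CO2. Caspase-Glo 3/7 added, 15 min RT dark, luminescence read.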

[11] = HEK293 12hr Apoptosis Induction qHTS against the NCATS CANVASS Library (AID 1347361)
Procedure, shortened: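 Cells are seeded, dosed with an 11-point compound series and incubated 12 hours. Caspase-3/7 activity is detected by luminescent DEVD-substrate reagent after 15 minutes at room temperature.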

[12] = qHTS for ATAD5 Agonist screened against the NCATS CANVASS Library (AID 1347367);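 also: luciferase reporter driven by ATAD5 which rises upon DNA damage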
Procedure, shortened: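 HEK293T-ATAD5 luc reporter; 2000 cells/well; 5hr settle; cpd 11-pt qHTS; 16hr 37C 5% CO2 dark; viability by CellTiter-Fluor (AFC fluorescence); then luciferase luminescence, 30min RT.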

[13] = MCF7 Cancer Cell Toxicity qHTS against the NCATS CANVASS Library (AID 1347369)
Procedure, shortened: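 Cells seeded at 500/well, then compound pinned. Plates incubated 72 hr at 37C, 5% CO2. CellTiterGlo added; luminescence read.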

[14] = qHTS for ATAD5 Antagonist screened against the NCATS CANVASS Library (AID 1347370);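 also: HEK293T cells carrying an ATAD5 luciferase reporter co-treated with 10 µM 5-fluorouridine; series mostly up to about 46 µM; nearly all actives have a fitted effect of over 65% in size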
Procedure, shortened: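 Compounds (11-point) co-dosed with 10 µM 5-FUrd for 16 h at 37 °C onto HEK293T-ATAD5 luciferase reporter cells. Viability measured by CellTiter-Fluor fluorescence, then ATAD5 reporter signal by luminescence.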

[15] = J3T Cancer Cell Toxicity qHTS against the NCATS CANVASS Library (AID 1347371)
Procedure, shortened: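 Luminescence from CellTiterGlo, reporting cellular ATP, serves as the viability measure after 72 hr compound treatment of J3T canine glioma cells seeded at 500 cells/well.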

[16] = target: Nuclear receptor subfamily 1 group I member 3 (Homo sapiens) (UniProt Q14994); experiment: qHTS for Constitutive Androstane Receptor (CAR) Agonist screened against the NCATS CANVASS Library (AID 1347373);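 also: every well also contained 1.5 µM PK11195 alongside the test compound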
Nuclear receptor subfamily 1 group I member 3 (Homo sapiens), sequence (Q14994 whole entry, looked up): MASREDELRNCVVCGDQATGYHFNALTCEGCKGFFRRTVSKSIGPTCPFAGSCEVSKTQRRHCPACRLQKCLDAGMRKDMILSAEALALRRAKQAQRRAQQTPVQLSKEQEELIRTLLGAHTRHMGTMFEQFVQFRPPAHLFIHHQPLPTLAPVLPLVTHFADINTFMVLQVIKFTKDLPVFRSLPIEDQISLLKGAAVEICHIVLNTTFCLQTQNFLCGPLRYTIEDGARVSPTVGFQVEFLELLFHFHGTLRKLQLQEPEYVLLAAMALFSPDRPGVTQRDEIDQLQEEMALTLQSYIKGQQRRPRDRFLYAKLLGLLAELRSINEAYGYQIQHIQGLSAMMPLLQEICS
Procedure, shortened: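 Cells were plated and allowed to attach for 4hr, then dosed with compound in an 11-point series alongside 1.5uM PK11195. After 24hr at 37C, viability was measured fluorometrically and CAR-driven CYP2B6 reporter luminescence was recorded.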

[17] = qHTS for Inflammasome Signaling Inhibitors: IL-1-beta AlphaLISA screen against the NCATS CANVASS Library (AID 1347379);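 also: human THP-1 cells primed with LPS then triggered with ATP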
Procedure, shortened: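 Secreted IL-1B from human THP-1 cells quantified by AlphaLISA 16 hr after compound addition (final up to 57.5 uM). A 1 hr compound pretreatment preceded inflammasome activation with 250 ng/mL LPS plus 1.25 mM ATP (final).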

[18] = Inflammasome Signaling qHTS Counterscreen: IL-1-beta AlphaLISA counterscreen against the NCATS CANVASS Library (AID 1347381);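 also: cell-free check with purified IL-1β in medium and no THP-1 cells; series mostly up to about 57 µM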
Procedure, shortened: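 Purified IL-1-beta (4 pg/well) + compound, 11-pt conc. series; acceptor beads 6 ug/mL + biotin-Ab 0.6 nM final, 1 h RT; SA-donor 24 ug/ml final, 30 min dark RT; read ex 680/em 615.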

[19] = Cytotoxicity qHTS for assessment of Hepg2 cells membrane integrity screened against the NCATS CANVASS Library (AID 1347387)
Procedure, shortened: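 Cells were seeded at 2000 per well and left overnight to attach. Compounds were pin-transferred to give 0.59 nM - 46 uM in an 11-point series and incubated 5 hr at 37C. CytoTox-ONE reagent was added and, after 10 min at room temperature, fluorescence (ex 560, em 590 nm) was read.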

[20] = Vero-766 cells viability qHTS against the NCATS CANVASS Library: Counterscreen for Zika virus inhibition assay (AID 1347394); also: series mostly up to about 46 µM; nearly all actives have a fitted effect of over 60% in size
Procedure, shortened: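 Vero 766, no virus; 1000 cells/well; o/n attach; cpd 11-pt; 72 h, 37C, 5% CO2; CTG luminescence; cell-free media wells = 100% inhibition.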

CC1C(=O)C23CCC1C[C@]21O[C@@H]2C(C)(C)C=CC(=O)[C@@]23COC1=O (some centres undefined)
Potency [1]: 31.1 µM (active) | Potency [2]: inactive | Potency [3]: inactive | Potency [4]: inactive | Potency [5]: inactive | Potency [6]: inactive | Potency [7]: inactive | Potency [8]: inactive | Potency [9]: inactive | Potency [10]: inactive | Potency [11]: inactive | Potency [12]: inactive | Potency [13]: inactive | Potency [14]: inactive | Potency [15]: inactive | outcome [16]: inactive | Potency [17]: inactive | outcome [18]: inactive | outcome [19]: inactive | Potency [20]: inactive

CC[C@@H]1C[C@@]2(CC)OC(=O)[C@@]3(CC)OC(=O)[C@@H]1[C@@H]23
Potency [1]: inactive | Potency [2]: inactive | Potency [3]: inactive | Potency [4]: inactive | Potency [5]: inactive | Potency [6]: inactive | Potency [7]: inactive | Potency [8]: inactive | Potency [9]: inactive | Potency [10]: inactive | Potency [11]: inactive | Potency [12]: inactive | Potency [13]: inactive | Potency [14]: inactive | Potency [15]: inactive | outcome [16]: inactive | Potency [17]: inactive | outcome [18]: inactive | outcome [19]: inactive | Potency [20]: inactive

Cc1cc(O)cc2oc(C[C@H](C)O)cc(=O)c12
Potency [1]: 44 µM (active) | Potency [2]: inactive | Potency [3]: inactive | Potency [4]: inactive | Potency [5]: inactive | Potency [6]: inactive | Potency [7]: inactive | Potency [8]: inactive | Potency [9]: inactive | Potency [10]: inactive | Potency [11]: inactive | Potency [12]: inactive | Potency [13]: inactive | Potency [14]: inactive | Potency [15]: inactive | outcome [16]: inactive | Potency [17]: inactive | outcome [18]: inactive | outcome [19]: inactive | Potency [20]: inactive

C/C1=C\CC(=O)/C=C/C=C\c2csc(n2)[C@@H](C)NC(=O)C[C@@](S)([C@@H](C)C(=O)O)CC1
Potency [1]: 7.82 µM (active) | Potency [2]: inactive | Potency [3]: inactive | Potency [4]: inactive | Potency [5]: inactive | Potency [6]: inactive | Potency [7]: inactive | Potency [8]: inactive | Potency [9]: inactive | Potency [10]: inactive | Potency [11]: inactive | Potency [12]: inactive | Potency [13]: inactive | Potency [14]: inactive | Potency [15]: inactive | outcome [16]: inactive | Potency [17]: inactive | outcome [18]: inactive | outcome [19]: inactive | Potency [20]: inactive

COC1C(O)C(OC(N)=O)C(Oc2ccc3c(O)c(NC(=O)c4ccc(O)c(CC=C(C)C)c4)c(=O)oc3c2C)OC1(C)C (centres undefined)
Potency [1]: 44 µM (active) | Potency [2]: inactive | Potency [3]: inactive | Potency [4]: inactive | Potency [5]: inactive | Potency [6]: inactive | Potency [7]: inactive | Potency [8]: inactive | Potency [9]: inactive | Potency [10]: inactive | Potency [11]: inactive | Potency [12]: inactive | Potency [13]: inactive | Potency [14]: inactive | Potency [15]: inactive | outcome [16]: inactive | Potency [17]: inactive | outcome [18]: inactive | outcome [19]: inactive | Potency [20]: inactive

OCc1ccc2ocnc2c1
Potency [1]: inactive | Potency [2]: inactive | Potency [3]: inactive | Potency [4]: inactive | Potency [5]: inactive | Potency [6]: inactive | Potency [7]: inactive | Potency [8]: inactive | Potency [9]: inactive | Potency [10]: inactive | Potency [11]: inactive | Potency [12]: inactive | Potency [13]: inactive | Potency [14]: inactive | Potency [15]: inactive | outcome [16]: inactive | Potency [17]: inactive | outcome [18]: inactive | outcome [19]: inactive | Potency [20]: inactive

O=C(O)[C@@]12COC3(O)C1CCN1CC[C@H]3[C@@H]1c1c2[nH]c2ccccc12
Potency [1]: inactive | Potency [2]: inactive | Potency [3]: inactive | Potency [4]: inactive | Potency [5]: inactive | Potency [6]: inactive | Potency [7]: inactive | Potency [8]: inactive | Potency [9]: inactive | Potency [10]: inactive | Potency [11]: inactive | Potency [12]: inactive | Potency [13]: inactive | Potency [14]: inactive | Potency [15]: inactive | outcome [16]: inactive | Potency [17]: inactive | outcome [18]: inactive | outcome [19]: inactive | Potency [20]: inactive

COc1ccc2cc(NC(=O)C3=NO[C@H]4[C@H](O)C=C[C@@H](Cl)[C@@]4(O)C3)c(=O)oc2c1OC
Potency [1]: 49.3 µM (active) | Potency [2]: inactive | Potency [3]: inactive | Potency [4]: inactive | Potency [5]: inactive | Potency [6]: inactive | Potency [7]: inactive | Potency [8]: 9.35 µM (active) | Potency [9]: inactive | Potency [10]: inactive | Potency [11]: inactive | Potency [12]: inactive | Potency [13]: inactive | Potency [15]: inactive | outcome [16]: inactive | Potency [17]: inactive | outcome [18]: inactive | outcome [19]: inactive | Potency [20]: inactive

COc1cc(/C=C/C(=O)O)ccc1O
Potency [1]: inactive | Potency [2]: inactive | Potency [3]: inactive | Potency [4]: inactive | Potency [5]: inactive | Potency [6]: inactive | Potency [7]: inactive | Potency [8]: inactive | Potency [9]: inactive | Potency [10]: inactive | Potency [11]: inactive | Potency [12]: inactive | Potency [13]: inactive | Potency [14]: inactive | Potency [15]: inactive | outcome [16]: inactive | Potency [17]: inactive | outcome [18]: inactive | outcome [19]: inactive | Potency [20]: inactive

CC[C@H](C)[C@H](NC(=O)C(Cc1ccc(O)cc1)NC(=O)C(Cc1c[nH]c2ccccc12)NC(=O)[C@H](C)N)C(=O)N1C(C(=O)NC(Cc2ccc(O)cc2)C(=O)O)CC2(c3ccc(O)cc3)c3ccccc3NC12 (some centres undefined) (H-A[ξW][ξY]I[X4][ξY]-OH)
Potency [1]: 9.84 µM (active) | Potency [2]: inactive | Potency [3]: inactive | Potency [4]: inactive | Potency [5]: inactive | Potency [6]: inactive | Potency [7]: inactive | Potency [8]: inactive | Potency [9]: inactive | Potency [10]: inactive | Potency [11]: inactive | Potency [12]: inactive | Potency [13]: inactive | Potency [14]: inactive | Potency [15]: inactive | outcome [16]: inactive | Potency [17]: inactive | outcome [18]: inactive | outcome [19]: inactive | Potency [20]: inactive

C[C@]12CC[C@]3(C1)[C@H](CC2=O)CC(OC(=O)c1ccccc1)[C@H]1[C@@](CO)(C(=O)O)CCC[C@@]13C (some centres undefined)
Potency [1]: 49.3 µM (active) | Potency [2]: inactive | Potency [3]: inactive | Potency [4]: inactive | Potency [5]: inactive | Potency [6]: inactive | Potency [7]: inactive | Potency [8]: inactive | Potency [9]: inactive | Potency [10]: inactive | Potency [11]: inactive | Potency [12]: inactive | Potency [13]: inactive | Potency [14]: inactive | Potency [15]: inactive | outcome [16]: inactive | Potency [17]: inactive | outcome [18]: inactive | outcome [19]: inactive | Potency [20]: inactive
